Several values for one entry are separate records, joined by “and”; a condition that tells them apart may be missing. Equal values may be shown once. Results filed as inconclusive are left out. A structure can be active in one record and inactive in another. Activity calls are given as the source filed them. Rule for the calls: active = hit-call score of the fitted dose curve at least 0.9, where 1 is the maximum; inconclusive = response in the unintended direction; inactive = score below 0.9.
Key:
[1] = ATG_XTT_Cytotoxicity: Cytotoxicity Assessment in the Attagene TRANS-FACTORIAL HepG2 Assay (AID 2283584)
In short: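 24 h chemical exposure of reporter-transfected HepG2; XTT signal loss vs DMSO indicates cytotoxicity.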

[2] = biological target: Cellular tumor antigen p53 (Homo sapiens) (UniProt P04637); assay: TOX21_p53_BLA_p2_ratio: Tox21 HCT-116 p53 Agonism Beta-lactamase Assay, Ratio, Phase 2 (AID 2283592)
Sequence of Cellular tumor antigen p53 (Homo sapiens) (P04637 whole entry, looked up): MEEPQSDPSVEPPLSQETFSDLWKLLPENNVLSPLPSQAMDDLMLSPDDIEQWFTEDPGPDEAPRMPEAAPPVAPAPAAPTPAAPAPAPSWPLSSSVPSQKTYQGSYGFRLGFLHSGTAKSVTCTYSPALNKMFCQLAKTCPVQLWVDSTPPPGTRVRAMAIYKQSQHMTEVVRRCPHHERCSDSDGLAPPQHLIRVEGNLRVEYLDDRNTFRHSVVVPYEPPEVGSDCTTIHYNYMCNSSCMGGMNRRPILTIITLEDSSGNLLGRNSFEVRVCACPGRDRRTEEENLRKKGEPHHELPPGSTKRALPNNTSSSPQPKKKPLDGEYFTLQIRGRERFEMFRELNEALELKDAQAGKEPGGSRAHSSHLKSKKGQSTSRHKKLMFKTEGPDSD
In short: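 DMSO-normalized, positive-direction endpoint derived from the 460 nm/530 nm FRET ratio in HCT116 p53 beta-lactamase reporter cells exposed 16 h at 37C and loaded with CCF4-AM for 2 h.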

[3] = TOX21_p53_BLA_p3_viability: Viability Assessment in the Tox21 HCT-116 p53 Agonism Beta-lactamase Assay, Phase 3 (AID 2283593);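 note: cells exposed to compound for 16 h before reading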
In short: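 Cellular ATP was quantified by CellTiter-Glo luminescence, read after 30 min at room temperature. Beforehand, HCT116 cells (4000/well) received compound 5 h post-seeding, 217-fold diluted from DMSO, then incubated 16 h at 37C.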

[4] = TOX21_p53_BLA_p4_viability: Viability Assessment in the Tox21 HCT-116 p53 Agonism Beta-lactamase Assay, Phase 4 (AID 2283597);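 note: hits lower the luminescence signal meaning cytotoxicity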
In short: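 In this multiplexed secondary endpoint, HCT116 cells (4000 per well, compound at 5 h, 16 h treatment) received CellTiter-Glo after the beta-lactamase read. Luminescence after 30 min RT reflects ATP, and falling signal marks cytotoxicity.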

[5] = biological target: Cellular tumor antigen p53 (Homo sapiens) (UniProt P04637); assay: TOX21_p53_BLA_p5_ratio: Tox21 HCT-116 p53 Agonism Beta-lactamase Assay, Ratio, Phase 5 (AID 2283599)
In short: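 Beta-lactamase reporter ratio (blue 460 nm over green 530 nm, 405 nm excitation) after 2 h CCF4-AM loading, in HCT-116 cells exposed 16 h at 37 C to compounds pinned at 217-fold dilution. Increases relative to DMSO baseline scored.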

[6] = biological target: Cellular tumor antigen p53 (Homo sapiens) (UniProt P04637); assay: TOX21_p53_BLA_p4_ratio: Tox21 HCT-116 p53 Agonism Beta-lactamase Assay, Ratio, Phase 4 (AID 2283601)
In short: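 Signal is the blue/green (460nm/530nm) ratio of cleaved versus uncleaved CCF4-AM substrate, read after 2 h substrate loading. Cells were HCT116 carrying the p53-responsive beta-lactamase reporter, dosed 16 h at 37C, 5% CO2; CellTiter-Glo measured in parallel.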

[7] = biological target: Cellular tumor antigen p53 (Homo sapiens) (UniProt P04637); assay: TOX21_p53_BLA_p3_ratio: Tox21 HCT-116 p53 Agonism Beta-lactamase Assay, Ratio, Phase 3 (AID 2283596)
In short: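 Cells were seeded at 4000/well, rested 5 h at 37C, then dosed with DMSO compound solutions (217-fold dilution) for 16 h. CCF4-AM substrate was loaded for 2 h at room temperature, and the 460/530 nm emission ratio was fitted for gain of signal versus DMSO.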

[8] = TOX21_p53_BLA_p5_viability: Viability Assessment in the Tox21 HCT-116 p53 Agonism Beta-lactamase Assay, Phase 5 (AID 2283600)
In short: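 Here cell health was gauged by ATP levels in wells holding 4000 cells, each treated 16 h with DMSO-delivered compounds at 217-fold dilution; reduced luminescence marked toxicity.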

[9] = TOX21_p53_BLA_p2_viability: Viability Assessment in the Tox21 HCT-116 p53 Agonism Beta-lactamase Assay, Phase 2 (AID 2283591);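 note: compound exposure lasted 16 h at 37 °C; actives lower the ATP signal meaning cytotoxicity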
In short: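 Cytotoxicity readout: CellTiter-Glo ATP luminescence, 30 min at room temperature, after the beta-lactamase read. Cells were HCT116 exposed 16 h at 37C to compounds pin-transferred at 217-fold dilution from DMSO stocks.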

Structure (SMILES): COC(N)=O
- outcome [1]: inactive
- outcome [2]: inactive
- outcome [3]: inactive
- outcome [4]: inactive
- outcome [5]: inactive
- outcome [6]: inactive

Structure (SMILES): C=CC(=O)OCC(CC)(COC(=O)C=C)COC(=O)C=C
- outcome [1]: inactive
- AC50 [2]: 86.6 µM (active)
- outcome [2]: inactive
- AC50 [3]: 69.2 µM (active) and 16.2 µM (active)
- outcome [7]: inactive
- AC50 [4]: 75.7 µM (active) and 97.1 µM (active)
- outcome [5]: inactive
- AC50 [8]: 85.1 µM (active) and 89.1 µM (active)
- AC50 [6]: 69.1 µM (active)
- outcome [6]: inactive

Structure (SMILES): CCN(CC)C1CCCCC1
- outcome [2]: inactive
- outcome [3]: inactive
- outcome [7]: inactive
- outcome [5]: inactive
- outcome [8]: inactive
- outcome [6]: inactive

Structure (SMILES): CCOP(=S)(NC(C)C)Oc1ccccc1C(=O)OC(C)C (stereo not given)
- outcome [1]: inactive
- outcome [2]: inactive
- outcome [3]: inactive
- AC50 [4]: 33.5 µM (active)
- outcome [5]: inactive
- outcome [8]: inactive
- outcome [6]: inactive

Structure (SMILES): CC1(C)CN=C(NN=C(/C=C/c2ccc(C(F)(F)F)cc2)/C=C/c2ccc(C(F)(F)F)cc2)NC1
- outcome [1]: inactive
- AC50 [2]: 20.6 µM (active)
- AC50 [3]: 31.6 µM (active)
- AC50 [7]: 39.5 µM (active)
- outcome [4]: inactive
- AC50 [5]: 44.7 µM (active)
- AC50 [8]: 46.1 µM (active)
- outcome [6]: inactive

Structure (SMILES): O=S(=O)(c1ccc(O)cc1)c1ccc(O)cc1
- outcome [1]: inactive
- outcome [2]: inactive
- outcome [3]: inactive
- outcome [7]: inactive
- outcome [4]: inactive
- outcome [8]: inactive

Structure (SMILES): O=c1[nH]c2ccccc2c(=O)o1
- outcome [1]: inactive
- outcome [2]: inactive
- outcome [7]: inactive
- outcome [4]: inactive
- outcome [5]: inactive
- outcome [8]: inactive
- outcome [6]: inactive

Structure (SMILES): C=C(C)C(=O)OCC1CO1 (stereo not given)
- outcome [1]: inactive
- outcome [2]: inactive
- outcome [3]: inactive
- outcome [7]: inactive
- outcome [4]: inactive
- outcome [5]: inactive
- outcome [8]: inactive
- outcome [6]: inactive

Structure (SMILES): Clc1ccc(Oc2ccccc2)cc1
- outcome [1]: inactive

Structure (SMILES): CCCCC(CC)COC(=O)c1c(Br)c(Br)c(Br)c(Br)c1C(=O)OCC(CC)CCCC (stereo not given)
- outcome [2]: inactive
- outcome [7]: inactive
- outcome [5]: inactive
- outcome [6]: inactive

Structure (SMILES): CCCCc1ccc(O)cc1
- outcome [1]: inactive
- outcome [2]: inactive
- outcome [7]: inactive
- outcome [4]: inactive
- outcome [5]: inactive
- outcome [6]: inactive

Structure (SMILES): c1ccc2c(c1)sc1ccccc12
- outcome [1]: inactive
- outcome [2]: inactive
- outcome [3]: inactive
- outcome [7]: inactive
- outcome [4]: inactive
- outcome [5]: inactive
- outcome [8]: inactive
- outcome [6]: inactive

Structure (SMILES): CCCCOCC1CO1 (stereo not given)
- outcome [1]: inactive
- outcome [2]: inactive
- outcome [7]: inactive
- outcome [5]: inactive
- outcome [8]: inactive
- outcome [6]: inactive

Structure (SMILES): C/C(=N\NC(=O)Nc1cc(F)cc(F)c1)c1ncccc1C(=O)O
- outcome [1]: inactive
- outcome [2]: inactive
- outcome [3]: inactive
- outcome [7]: inactive
- outcome [8]: inactive

Structure (SMILES): NNC(N)=S
- outcome [1]: inactive
- outcome [2]: inactive
- outcome [3]: inactive
- outcome [7]: inactive
- outcome [4]: inactive
- outcome [5]: inactive
- outcome [6]: inactive

Structure (SMILES): O=S1(=O)OCC2C(CO1)C1(Cl)C(Cl)=C(Cl)C2(Cl)C1(Cl)Cl (stereo not given)
- outcome [1]: inactive
- outcome [2]: inactive
- outcome [3]: inactive
- outcome [7]: inactive
- outcome [4]: inactive
- outcome [5]: inactive
- outcome [8]: inactive
- outcome [6]: inactive

Structure (SMILES): O=c1ssc(Cl)c1Cl
- outcome [1]: inactive
- outcome [2]: inactive
- AC50 [3]: 73.7 µM (active)
- AC50 [7]: 61.2 µM (active)
- outcome [8]: inactive
- outcome [6]: inactive

Structure (SMILES): CNC(=O)Oc1ccc(N(C)C)c(C)c1
- outcome [2]: inactive
- outcome [7]: inactive
- outcome [5]: inactive
- outcome [8]: inactive
- outcome [6]: inactive

Structure (SMILES): O=C(CBr)OCc1ccccc1
- outcome [1]: inactive
- outcome [2]: inactive
- outcome [7]: inactive
- outcome [8]: inactive

Structure (SMILES): CC1=C(C(=O)Nc2ccccc2)S(=O)(=O)CCO1
- outcome [1]: inactive
- AC50 [2]: 22.1 µM (active)
- outcome [4]: inactive
- AC50 [5]: 15.8 µM (active)
- outcome [8]: inactive
- AC50 [6]: 21 µM (active)

Structure (SMILES): Cc1c([N+](=O)[O-])cc2c(c1[N+](=O)[O-])C(C)(C)CC2(C)C
- outcome [1]: inactive
- outcome [2]: inactive
- outcome [7]: inactive
- outcome [8]: inactive
- outcome [6]: inactive

Structure (SMILES): O=NN1CCCC1
- outcome [2]: inactive
- outcome [3]: inactive
- outcome [7]: inactive
- outcome [5]: inactive
- outcome [8]: inactive
- outcome [6]: inactive

Structure (SMILES): FC(F)(F)c1ccc(Cl)cc1
- outcome [1]: inactive
- outcome [2]: inactive
- outcome [3]: inactive
- outcome [7]: inactive
- outcome [5]: inactive
- outcome [6]: inactive

Structure (SMILES): CCCCOCCOP(=O)(OCCOCCCC)OCCOCCCC
- outcome [1]: inactive
- outcome [2]: inactive
- outcome [3]: inactive
- outcome [4]: inactive
- outcome [8]: inactive
- outcome [6]: inactive

Structure (SMILES): O=P(OCC(Br)CBr)(OCC(Br)CBr)OCC(Br)CBr (stereo not given)
- outcome [1]: inactive
- outcome [9]: inactive
- AC50 [2]: 80.2 µM (active)
- outcome [2]: inactive
- outcome [3]: inactive
- AC50 [7]: 75.3 µM (active) and 86.9 µM (active)
- outcome [4]: inactive
- AC50 [5]: 66.9 µM (active) and 74.7 µM (active)
- outcome [8]: inactive
- AC50 [6]: 75.7 µM (active) and 73.6 µM (active)

Structure (SMILES): CC(=O)CCc1ccc2c(c1)OCO2
- outcome [1]: inactive
- outcome [2]: inactive
- outcome [7]: inactive
- outcome [5]: inactive
- outcome [8]: inactive

Structure (SMILES): CO/N=C(/C(=O)OC)c1ccccc1COc1ccccc1C
- outcome [1]: inactive
- AC50 [2]: 27.1 µM (active)
- outcome [3]: inactive
- outcome [7]: inactive
- outcome [4]: inactive
- outcome [5]: inactive
- outcome [8]: inactive
- outcome [6]: inactive

From PubChem BioAssay (EPA / NIEHS)
